From PubChem BioAssay
Hits are enriched below; roughly 4% of the tested compounds scored in any of these assays.
NLRP3 yeast inh: inhibitors of NALP3 inflammasome in yeast; 0.39% of 330,000 active; inhibition, % at 10 µM; Yeast reconstituted NLRP3/ASC/caspase-1, beta-gal luminescence, 24 h; AID 2825;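 active means inhibition of 50% or more; inactive means inhibition below 50%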;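 further: plate controls were induced DMSO wells for no effect and uninduced yeast grown without galactose for full effect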
tim10-1 inh: growth inhibitors of tim10-1 mutant yeast; S. cerevisiae tim10-1 ts strain growth, BacTiter-Glo, 24 h; inhibition, % at 20 µM; 2.2% of 330,000 active;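 active means inhibition of at least 40%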;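 further: mutant grown at 25 °C; 0% = DMSO wells with yeast and 100% = wells holding no yeast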
NALP1 yeast inh: blocks the NALP1 inflammasome reconstituted in yeast | S. cerevisiae NALP1/ASC/caspase-1 growth, X-gal OD620, 72 h | inhibition, % at 10 µM | 0.61% of 280,000 active | AID 2071; in the data active means inhibition mostly above about 24%, no sharp cut-off; inactive means mostly below about 32%
TIM10 inh: inhibits growth of TIM10 yeast strain; AID 463195; S. cerevisiae TIM10 strain growth, BacTiter-Glo luminescence, 24 h; inhibition, % at 10 µM; 1.4% of 330,000 active;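 active means inhibition of 40% or more at the single tested concentration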;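 further: wild-type TIM10 isogenic control strain grown at permissive 25 °C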
tim23-1 inh: growth inhibitors of tim23-1 mutant yeast; S. cerevisiae tim23-1 growth, BacTiter-Glo luminescence, 24 h; inhibition, % at 20 µM; 1.3% of 330,000 active; AID 463212;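 active means growth inhibition of the mutant yeast at or above 50%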;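 further: temperature-sensitive mutant grown at 25 °C; plate controls were DMSO-treated mutant yeast for no effect and medium wells lacking yeast for full effect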
tim10-1 confirm: confirmation of tim10-1 mutant yeast growth inhibitors; shares compounds with tim10-1 inh; S. cerevisiae tim10-1 ts strain growth, BacTiter-Glo, 24 h; inhibition, % at 20 µM; 56% of 7,400 active;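 active means inhibition of yeast growth at or above a set limit in either of two repeat tests at 20 µM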;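 further: tim10-1 mutant grown at permissive 25 °C to find synthetic lethal compounds; 0% = DMSO yeast wells and 100% = medium wells without yeast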
tim10 confirm: TIM10 yeast growth inhibition, confirmed; shares compounds with TIM10 inh; S. cerevisiae tim10 strain growth, BacTiter-Glo luminescence, 24 h; inhibition, % at 10 µM; 63% of 4,600 active; AID 463215;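 active means inhibition of yeast growth at or above a set limit in either of two replicates at 10 µM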;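 further: this counterscreen used the strain with wild-type TIM10; 0% = yeast with DMSO and 100% = medium wells lacking yeast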
Starred values were filed as active, the others as inactive; . = no result given.

SMILES | NLRP3 yeast inh | tim10-1 inh | NALP1 yeast inh | TIM10 inh | tim23-1 inh | tim10-1 confirm | tim10 confirm
O=C(/C=C/c1cccc(Cl)c1)NCCCN1CCOCC1 | 12 | -25 | 13 | 2 | -17 | . | .
COc1ccc(CCC(=O)N2CCN(C(=O)c3ccccc3)CC2)cc1 | 4 | 18 | 11 | 7 | -2 | . | .
S=c1[nH]nc(-c2ccc(Br)cc2)n1Cc1ccccc1 | 8 | 42* | -3 | 46* | 19 | 25 | 45*
CCNC(=O)C(=O)Nc1cc2c3c(c1)CCC(=O)N3CCC2 | 11 | 13 | 33 | 10 | -4 | . | .
CCOc1c(OC(C)=O)ccc(/C=C2\N=C(SCC)SC2=O)c1[N+](=O)[O-] | 19 | 50* | 14 | 45* | 37 | 46* | 31*
Cn1cccc1Cc1nnc(SCC(=O)Nc2ccc3c(c2)OCO3)n1CCc1ccccc1 | 8 | 12 | 12 | 10 | 24 | . | .
Cc1ccc(NC(=O)CSc2nnc(NC(=O)C(C)C)s2)c(C)c1 | 13 | -1 | 3 | 7 | 5 | . | .
Cc1ccc(-n2nc3c(N4CCC(C(=O)NCc5cccc(F)c5)CC4)nnc(C)c3c2C)cc1 | 13 | 10 | 20 | 11 | 0 | . | .
CC1C/C(=C/c2ccncc2)C(=O)/C(=C/c2ccncc2)C1 (stereo not given) | 28 | 44* | 3 | 84* | -8 | 39* | 89*
CCN(CC)S(=O)(=O)c1ccc2c(c1)nc(CCC(=O)Nc1ccccc1Cc1ccccc1)n2CC | -3 | 1 | -6 | -1 | 16 | . | .
CS(=O)(=O)N(CC(=O)N/N=C/c1cccs1)c1cccc(Cl)c1Cl | 5 | 33 | -3 | 3 | 10 | . | .
O=C(CSc1nnc2ccc3ccccc3n12)N1CCOCC1 | 4 | -15 | 12 | 8 | 2 | . | .
CCCNC(=O)N1CCN(S(=O)(=O)c2ccc3c(c2)OCCO3)CC1 | 15 | 0 | . | -5 | -2 | . | .
Cc1ccc(O)c(-c2cc(-c3ccccc3C)[nH]n2)c1 | 4 | 52* | 6 | 66* | -9 | 18 | -1
Cc1ccc(-c2nn(-c3ccccc3)cc2C=O)o1 | 44 | 63* | 18 | 72* | -40 | 64* | 70*
Cc1ccc(C)c(Nc2cc(C)nc(-c3ccccc3O)n2)c1 | -7 | 26 | 6 | 39 | 50 | . | .
O=C(CSc1nnc(-c2ccccc2)n1-c1ccccc1)c1ccc[nH]1 | 10 | 15 | 30 | 26 | 17 | . | .
O=C(CN1C(=O)/C(=C/c2ccc(F)cc2)SC1=S)NC1CCS(=O)(=O)C1 (stereo not given) | -4 | -10 | 28 | -4 | -12 | . | .
O=S(=O)(NCc1ccccc1)c1ccc(Cl)cc1 | -5 | 31 | 2 | 28 | 35 | . | .
CCOc1ccc(Cl)cc1S(=O)(=O)n1nnc2ccccc21 | 8 | 46* | 15 | 51* | 47 | 42* | -9
O=C(Nc1cc(Sc2ccccn2)cc([N+](=O)[O-])c1)c1cccc(Cl)c1 | 14 | 42* | 14 | 54* | 38 | 34* | -1
O=C(Nc1nc2ccccc2s1)C1CCCO1 (stereo not given) | 30 | 16 | 12 | 7 | 9 | . | .
COc1ccc(CCNC(=S)NC(=O)c2cccc(Cl)c2)cc1OC | 20 | 48* | 14 | 40* | 35 | 30* | 41*
Cc1ccc(Cl)cc1NC(=O)CN1CCN(S(=O)(=O)N2CCC(C)CC2)CC1 | 14 | 13 | -4 | 4 | 20 | . | .
Cc1cc2c3c(c1)C1(SCC(=O)N1c1ccc(F)cc1)C(=O)N3C(C)(C)CC2C (stereo not given) | 8 | 48* | 0 | 42* | 45 | 40* | 41*
SMILES | NLRP3 yeast inh | tim10-1 inh | NALP1 yeast inh | TIM10 inh | tim23-1 inh | tim10-1 confirm | tim10 confirm
Cc1ccccc1OCC(=O)N/N=C/c1ccc([N+](=O)[O-])o1 | -3 | 45* | 30 | 42* | 46 | 35* | 23
CC[C@H](C)C(N)c1cn([C@@H](CC(N)=O)C(=O)N2CCNCC2)nn1 (stereo not given in full) | 20 | 1 | . | 5 | 10 | . | .
CCCN(Cc1ccccc1)C(=S)Nc1cccc(C)c1C | 12 | 5 | 15 | 1 | 11 | . | .
COc1ccc2cc3cc(C(=O)NCCCN4CCOCC4)oc3nc2c1 | -5 | 58* | 10 | 79* | 45 | 67* | 81*
Cc1cc2ccccn2c1C(=O)c1ccc([N+](=O)[O-])o1 | 13 | 46* | -11 | 77* | 0 | 30 | 91*
CCCNC(=S)Nc1ccc(Oc2ccccc2)cc1 | 42 | 42* | 3 | 42* | 33 | 21 | 24
Cc1cc2oc(=O)c3c(c2cc1OC(=O)c1ccco1)CCCC3 | 31 | -37 | 13 | -17 | -32 | . | .
CC(NC(=O)c1ccc2c(c1)C(=O)N(Cc1cccnc1)C2=O)c1ccccc1 (stereo not given) | 9 | -4 | 18 | 14 | -4 | . | .
COc1cccc(CNC(=O)CSCc2cnn(-c3ccccc3)c2-n2cccc2)c1 | 19 | 19 | 11 | 19 | 25 | . | .
COc1ccc(C=O)cc1COc1ccc2c(c1)OCO2 | 17 | 22 | . | 1 | 33 | . | .
CCSc1nnc(-c2ccc(S(=O)(=O)NCc3cccs3)cc2)o1 | 35 | 45* | 7 | 45* | 46 | 50* | 30*
C#CCN1C=C(C(=O)OCC)C(C)N(Cc2ccccc2I)S1(=O)=O (stereo not given) | . | 0 | . | -37 | 38 | . | .
O=C(c1cccc2ccccc12)n1nnc2ccccc21 | -17 | 66* | . | 59* | 0 | 61* | 73*
Cc1ccc(C)c(NC(=O)COC(=O)CNC(=O)C2CCCCC2)c1 | 4 | 9 | . | 10 | 9 | . | .
CC(C)c1onc(C(=O)Nc2cccc(Cl)c2)c1[N+](=O)[O-] | 11 | 45* | 6 | 41* | 37 | 37* | 39*
Cc1ccc(N2C(=O)/C(=C/c3cccnc3)SC2=S)cc1 | 17 | 19 | 18 | 9 | 25 | . | .
COc1ccc2nc(NC(=O)CN(c3ccc(C)cc3)S(=O)(=O)c3c(C)nn(C)c3C)sc2c1 | -2 | 45* | 19 | 41* | 40 | 31* | 44*
N#Cc1sc2nc(C3CC3)cc(-c3ccc(Cl)cc3)c2c1N | 17 | 43* | 28 | 44* | 40 | 36* | -6
N=c1oc2cc(O)ccc2cc1C(=O)Nc1ccccn1 | -37 | -2 | 7 | -4 | -2 | . | .
CC1=NOC(=O)/C1=C\c1ccc(-c2ccccc2Br)o1 | . | . | 0 | . | . | . | .
